MEKK2 mut-MEK5 = signal of MEK5 binding to mutant human MEKK2 PB1 domain | bead flow cytometry, Alexa488-MEK5 binding to MEKK2 mutant | percent response, % at 10 µM | 290,000 compounds, 0.35% hits | AID 1530; in the data active = percent response above about 24%, passing the limit was not always enough
UBC13 inh = human UBC13 polyubiquitination inhibition. P61088. UBC13 polyubiquitin chain formation, TR-FRET. inhibition, % at 20 µM. 330,000 compounds, 0.47% hits. AID 485273; in the data active = inhibition above about 45%, passing the limit was not always enough
ATG4B inhibitor = blocks human ATG4B protease cleavage of LC3 substrate; AID 504462; ATG4B cleavage of LC3-PLA2, NBD-HPC fluorescence, 1 h; Q9Y4P1; inhibition, % at 8.33 µM; 340,000 compounds, 0.51% hits; in the data active = inhibition above about 40%
MEKK2wt PB1 HTS = raises or lowers MEK5 binding to wildtype human MEKK2 PB1 domain; 290,000 compounds, 1.1% hits; Q9Y2U5; bead flow cytometry, Alexa488-MEK5 binding to MEKK2 WT; actives lie on both sides; AID 1531; binding response (% of control), % at 10 µM; in the data active = binding response below about 67% or above about 130%
PREPL inh = inhibits the human prolyl oligopeptidase-like enzyme | Q4J6C6 | recombinant PREPL, fluorescence polarization activity-based probe | inhibition, % at 5.96 µM | 320,000 compounds, 0.68% hits | AID 2751
MEKK3 PB1 HTS = raises or lowers MEK5 binding to the human MEKK3 PB1 domain. Q99759. bead-based flow cytometry, Alexa488-MEK5 binding to MEKK3; actives lie on both sides; 0 = blocked by unlabeled MEK5, 100 = vehicle. binding response (% of control), % at 10 µM. 290,000 compounds, 1.4% hits;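 active = binding response more than 3 SD above or below the average of its plate-row segment, actives on both sides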;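 note: Alexa488 bead fluorescence after subtracting the streptavidin-only scavenger bead signal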
Target sequence (Q99759 whole entry, looked up, the tested form may be a part): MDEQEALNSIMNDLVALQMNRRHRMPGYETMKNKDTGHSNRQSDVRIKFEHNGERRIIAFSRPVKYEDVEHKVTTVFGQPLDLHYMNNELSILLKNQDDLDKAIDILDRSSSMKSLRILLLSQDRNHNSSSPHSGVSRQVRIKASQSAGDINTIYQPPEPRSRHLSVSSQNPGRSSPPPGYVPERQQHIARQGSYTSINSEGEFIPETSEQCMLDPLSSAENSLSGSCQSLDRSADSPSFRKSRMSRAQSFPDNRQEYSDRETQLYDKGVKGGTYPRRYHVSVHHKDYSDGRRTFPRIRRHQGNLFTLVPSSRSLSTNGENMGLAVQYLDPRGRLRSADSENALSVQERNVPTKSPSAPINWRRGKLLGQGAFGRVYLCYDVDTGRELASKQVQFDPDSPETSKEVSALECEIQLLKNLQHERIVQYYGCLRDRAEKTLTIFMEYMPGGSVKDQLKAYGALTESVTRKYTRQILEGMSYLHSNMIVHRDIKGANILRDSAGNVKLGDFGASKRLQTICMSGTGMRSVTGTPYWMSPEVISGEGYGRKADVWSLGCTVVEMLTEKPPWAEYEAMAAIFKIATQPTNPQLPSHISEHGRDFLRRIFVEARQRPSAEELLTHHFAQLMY
MEKK2wt confirm = raises or lowers MEK5 binding to wildtype human MEKK2, retest; AID 1892; 5,900 compounds, 2.4% hits; bead flow cytometry, Alexa488-MEK5 binding to MEKK2 WT; actives lie on both sides; shares compounds with MEKK3 PB1 HTS; binding response (% of control), % at 10 µM; in the data active = binding response below about 16% or above about 210%; inactive = in between
MEKK2mut confirm = signal of MEK5 binding to mutant human MEKK2, retest | AID 1893 | bead flow cytometry, Alexa488-MEK5 binding to MEKK2 mutant | shares compounds with MEKK3 PB1 HTS | 5,900 compounds, 2% hits | percent response, % at 10 µM; in the data active = percent response mostly above about 71%, no sharp cut-off; inactive = mostly below about 38%;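 note: higher means compound restores mutant binding toward wildtype level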
MEKK3 confirm = confirmation of inhibitors of MEK5 binding to human MEKK3 | binding response (% of control), % at 10 µM | shares compounds with MEKK3 PB1 HTS | bead flow cytometry, Alexa488-MEK5 binding to MEKK3; active compounds read low | 5,900 compounds, 1.8% hits;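 active = binding response below 72% of control, or above a set upper limit, though filed actives all read lower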;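 note: lower values mean stronger disruption of MEK5 binding to MEKK3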
PREPL confirm = confirmation of human PREPL enzyme inhibitors; AID 2803; recombinant PREPL, fluorescence polarization activity probe; shares compounds with PREPL inh; 2,000 compounds, 67% hits; inhibition, % at 5.96 µM
Casp3 counter = caspase-3 inhibition (UBC13 counter-screen) | shares compounds with UBC13 inh | Recombinant caspase-3, Caspase-Glo 3/7 luminescence, 60 min | inhibition, % at 20 µM | 1,400 compounds, 4% hits | AID 488856;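 active = mean inhibition across replicates above about 26%, limit read from the data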
UBC13 confirm = confirmation of human UBC13 polyubiquitin inhibitors. shares compounds with UBC13 inh. inhibition, % at 10 µM. 1,400 compounds, 68% hits. UBC13 polyubiquitination, TR-FRET, biochemical; in the data active = inhibition above about 45%
Hits are given with their value; 0 = inactive; ? = inconclusive; - = not tested or not shown; ! = not confirmed by another sample; [ ] = another dose, or the depositor's remark. Only some compounds are listed: those with a hit (about 3.1% of all), similar ones and a draw of the others. Cut-off read from the data, not from the text of the source, unless noted: active = inhibition above about 43%; inactive = the rest.

SMILES | MEKK2 mut-MEK5 | UBC13 inh | ATG4B inhibitor | MEKK2wt PB1 HTS | PREPL inh | MEKK3 PB1 HTS | MEKK2wt confirm | MEKK2mut confirm | MEKK3 confirm | Casp3 counter | UBC13 confirm | others
COc1cccc(NC2c3ccccc3C(=O)N2Cc2ccccc2Cl)c1 (stereo not given) | 0 | 0 | 0 | 0 | 0 | 0 | - | - | - | - | -
COc1ccc2nc(C)cc(N/N=C/c3ccc(F)cc3)c2c1 | 59.0 | 97.0 | 0 | 160.0 | 0 | 69.0[inhibitor] | 211.0 | 0 | 0 | 0 | 113.4
Cc1ccc(CN2CCSc3ccc(C(=O)NC4CCN(Cc5ccccc5)CC4)cc32)cc1 | 0 | 62 | 0 | 206 | 0 | 0 | 240 | 80 | 0 | 0 | ?
CCOC(=O)c1cn(CC(=O)Nc2ccccc2C(=O)OCC)nn1 | 0 | 0 | 0 | 0 | 0 | 0 | - | - | - | - | -
COC(=O)c1c(NC(=S)NN2CCN(C)CC2)sc2c1CCC(C)C2 (stereo not given) | 0 | 62 | 0 | 163 | 0 | 0 | 0 | 0 | 0 | 0 | 91
CCOC(=O)C1CCN(C(=O)C(=O)c2cn(CC(=O)N3CCCCCC3)c3ccccc23)CC1 | 0 | 0 | 0 | 0 | 0 | 0 | - | - | - | - | -
Cc1ccc(Nc2nc(NCCO)c3ccccc3n2)cc1C | 0 | 52 | 0 | 160 | 56 | 0 | 0 | 0 | 0 | 0 | 82 | PREPL confirm=50
CC(C)(C)OC(=O)N1CCC[C@H]1C(=O)N/N=C/c1ccc2ncccc2c1 | 0 | 0 | 0 | 0 | 0 | 0 | - | - | - | - | -
C#CCOCCOCCOCCNc1nc(N2CCN(C(=O)[C@H]([C@@H](C)CC)n3cc([C@@H](N)Cc4ccc(O)cc4)nn3)CC2)nc(N2CCN(C(=O)[C@H](Cc3ccc(O)cc3)n3cc([C@@H](N)CC(C)C)nn3)CC2)n1 | 0 | 45.3 | 0 | 181.0 | 0 | 0 | 0 | 0 | 0 | 0 | 0
Cc1ccc(C(=O)NCC(c2ccc(F)cc2)N2CCOCC2)cc1S(=O)(=O)N1CCOCC1 (stereo not given) | - | - | 0 | - | - | - | - | - | - | - | -
CC(C)CC(=O)NC(=S)N1CCN(c2ccc([N+](=O)[O-])cc2Cl)CC1 | 0 | 0 | 0 | 0 | 0 | 0 | - | - | - | - | -
COc1cc(CN2CCC(n3nccc3NC(=O)CCCc3ccccc3)CC2)ccc1F | 0 | 0 | 0 | 0 | 0 | 0 | - | - | - | - | -
CN[C@H]1CC[C@@H](c2ccc(Cl)c(Cl)c2)c2ccccc21 | 0 | - | 0 | 176! | 0 | 0 | 0 | 0 | 0 | 0 | -
O=C(Nc1ccc(Oc2ccc(Br)cc2)cc1)C1=CC=CN2CCS(=O)(=O)N=C12 | - | 0 | 0 | - | 0 | - | - | - | - | - | -
CCCCCn1cnnc1SCC(=O)c1c(N)n(C2CC2)c(=O)[nH]c1=O | - | 0 | 0 | - | - | - | - | - | - | - | -
COc1ccccc1C(=O)NCCC(=O)NC(C)c1ccc(-n2ccnc2)cc1 (stereo not given) | - | 0 | 0 | - | 0 | - | - | - | - | - | -
C#CCOCCOCCOCCNc1nc(N2CCN(C(=O)C(Cc3ccc(O)cc3)n3cc(C(N)CC(C)C)nn3)CC2)nc(N2CCN(C(=O)C(Cc3cc4ccccc4[nH]3)n3cc(C(N)Cc4ccc(O)cc4)nn3)CC2)n1 (stereo not given) | 112.0 | 78.4 | - | 258.0 | 52.3 | 0 | 221.0 | 86.0 | 0 | 0 | 59.2 | PREPL confirm=51.1
C#CCOCCOCCOCCNc1nc(N2CCN(C(=O)[C@H]([C@@H](C)CC)n3cc([C@@H](N)Cc4ccc(O)cc4)nn3)CC2)nc(N2CCN(C(=O)[C@H]([C@@H](C)CC)n3cc([C@@H](N)CC(C)C)nn3)CC2)n1 | 0 | 68.4 | 0 | 139.0 | 0 | 0 | 0 | 0 | 0 | 0 | 0
CCOc1cc(CNCCc2ccc(S(N)(=O)=O)cc2)ccc1OCc1ccc(Cl)cc1 | 46.0 | 58.5 | 0 | 214.0 | 0 | 0 | 0 | 0 | 0 | 0 | 65.8
CC(C)c1ccc(NC(=O)CSc2n[nH]c(=O)n2Cc2ccco2)cc1 | 0 | 0 | 0 | 0 | 0 | 0 | - | - | - | - | -
Cc1cc(C)n2nc(SCC(=O)NC3CCCCC3C)nc2n1 (stereo not given) | 0 | - | 0 | 0 | 0 | 0 | - | - | - | - | -
CSc1ccc2c(c1)C(N1CCN(C)CC1)Cc1ccccc1S2 (stereo not given) | 0 | 52! | 0 | 150 | 0 | 0 | 0 | 0 | 0 | 0 | 0
C#CCOCCOCCOCCNc1nc(N2CCN(C(=O)[C@H](CCCCN)n3cc([C@@H](N)C(C)CC)nn3)CC2)nc(N2CCN(C(=O)[C@H](Cc3cc4ccccc4[nH]3)n3cc([C@@H](N)CC(C)C)nn3)CC2)n1 (stereo not given in full) | 93.0 | 99.9 | 0 | 237.0 | 58.5 | 0 | 0 | 0 | 0 | 0 | 116.5 | PREPL confirm=58.4
Cc1ccc(/C=C2/SC(=S)N(CCC(=O)N3CCOCC3)C2=O)cc1 | 0 | 0 | 0 | 0 | 0 | 0 | - | - | - | - | -
Cc1cc(C)nc(Nc2cccc(Cl)c2)n1 | 0 | 0 | 0 | 0 | - | 0 | - | - | - | - | -
Cc1ccc(Nc2cc(C)nc3ccccc23)c(C)c1 | - | 0 | 0 | - | 0 | - | - | - | - | - | -
Nc1ccc2nc(-c3cccc(-c4nc5ccc(N)cc5[nH]4)n3)[nH]c2c1 | 0 | 100 | 0 | 0 | 56 | 79[inhibitor] | 0 | 0 | 0 | 0 | 114 | PREPL confirm=0
CN(C)CCNc1oc(COc2ccc(Cl)cc2Cl)nc1C#N | 55 | 91 | 0 | 170 | 0 | 0 | 0 | 0 | 0 | 0 | 98
COc1cc2c3nnc(-c4ccc(F)cc4)c-3cn(Cc3ccc(C)cc3)c2cc1OC | 50 | 49 | 0 | 179 | 0 | 0 | 0 | 74 | 0 | 0 | 0

Screening results (PubChem BioAssay)
